GDH-TPI inh = GDH-TPI coupling enzyme inhibitors, primary screen, artefact control for M. tuberculosis FBA inhibitor project, biochemical, absorbance, full deck | AID 588335, 2011 | GDH-TPI coupled enzyme counterscreen, NADH absorbance | 360,000 tested, 1.2% active | inhibition, % at 4.8 µM; in the data active = inhibition above about 30%;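 also: 0% = DMSO wells and 100% = wells lacking the enzyme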
Anthrax LF prot = Bacillus anthracis LF protease inhibitors, primary screen, biochemical, multiplex microsphere, MLPCN library; AID 588501, 2011; multiplex microsphere protease cleavage assay; 360,000 tested, 0.12% active; Lethal factor (Bacillus anthracis), P15917; inhibition, % at 10 µM; also: plate controls were buffer without enzyme for full effect and enzyme alone for no effect
Target sequence (P15917 whole entry, looked up): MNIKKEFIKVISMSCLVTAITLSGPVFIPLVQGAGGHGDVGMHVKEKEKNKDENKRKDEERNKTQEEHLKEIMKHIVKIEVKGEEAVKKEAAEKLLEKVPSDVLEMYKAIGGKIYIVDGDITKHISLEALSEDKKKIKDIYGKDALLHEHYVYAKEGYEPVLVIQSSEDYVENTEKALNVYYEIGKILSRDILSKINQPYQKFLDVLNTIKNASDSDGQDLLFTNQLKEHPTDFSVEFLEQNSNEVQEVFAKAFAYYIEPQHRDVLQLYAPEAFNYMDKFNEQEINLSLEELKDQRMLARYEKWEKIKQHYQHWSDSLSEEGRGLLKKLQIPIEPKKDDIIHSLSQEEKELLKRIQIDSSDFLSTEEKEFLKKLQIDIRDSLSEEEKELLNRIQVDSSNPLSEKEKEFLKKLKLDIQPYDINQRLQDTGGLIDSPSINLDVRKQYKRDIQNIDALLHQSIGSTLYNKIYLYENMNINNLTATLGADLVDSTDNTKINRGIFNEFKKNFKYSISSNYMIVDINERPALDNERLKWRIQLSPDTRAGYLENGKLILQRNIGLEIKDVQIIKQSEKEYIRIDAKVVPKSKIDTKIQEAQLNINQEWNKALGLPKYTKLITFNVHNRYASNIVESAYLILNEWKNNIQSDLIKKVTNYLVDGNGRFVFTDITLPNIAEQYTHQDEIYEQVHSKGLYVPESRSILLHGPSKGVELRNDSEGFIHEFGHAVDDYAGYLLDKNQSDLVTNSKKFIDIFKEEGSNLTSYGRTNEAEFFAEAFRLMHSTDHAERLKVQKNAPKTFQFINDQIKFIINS
Mtb FBA inh = Mtb FBA enzyme inhibitors, primary screen, biochemical, fluorescence, strain H37Rv; Fructose-bisphosphate aldolase (Mycobacterium tuberculosis (strain ATCC 25618 / H37Rv)), …; purified M. tuberculosis FBA, fluorescence read-out; inhibition, % at 1 µM; 360,000 tested, 2.3% active; in the data active = inhibition above about 27%;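 also: 0% = vehicle and 100% = reference inhibitor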
BoNT A protease = BoNT/A light chain protease inhibitors, primary screen, biochemical, flow cytometry, MLPCN library | Botulinum neurotoxin type A light chain protease (Clostridium botulinum A str. ATCC 3502) | multiplex microsphere protease substrate cleavage | inhibition, % at 10 µM | 360,000 tested, 0.17% active | AID 588499, 2011; also: plate controls were buffer without enzyme for full effect and enzyme alone for no effect
BoNT-F LC inh = BoNT/F light chain protease inhibitors, primary screen, biochemical, flow cytometry, MLPCN library | Multiplex microsphere protease cleavage assay | 360,000 tested, 0.22% active | Botulinum neurotoxin type F light chain protease (Clostridium botulinum) | inhibition, % at 10 µM; in the data active = inhibition above about 35%, passing the limit was not always enough; inconclusive = no clear call, values can overlap the other calls; also: plate controls were buffer without enzyme for full effect and enzyme alone for no effect
Bead autofluor = flagged as autofluorescent in microsphere protease counterscreen; 360,000 tested, 3.1% active; fluorescence intensity (concentration not given with the values); compound autofluorescence counterscreen, microsphere flow cytometry; hits give high values; in the data active = fluorescence intensity above about 16000; inconclusive = no clear call, values can overlap the other calls
* hit, by the source's call. In the library only some 6.6% were active in any assay of this set; here they are far more common. Rule as the data show it, unless noted: active = inhibition above about 30%; inconclusive = no clear call, values can overlap the other calls; inactive = below that.

O=C(NCc1ccco1)c1cnc2n(c1=O)CCS2 was read as GDH-TPI inh 10, Anthrax LF prot 0, Mtb FBA inh 1, BoNT A protease 0, BoNT-F LC inh 7 and Bead autofluor 9630.
`Cc1nn(CC(=O)NNC(=S)Nc2ccccc2)c(C)c1[N+](=O)[O-]` gave GDH-TPI inh 0, Anthrax LF prot 1, Mtb FBA inh 8, BoNT A protease -1, BoNT-F LC inh 1 and Bead autofluor 21125*.
Cn1c(=O)c2cc(NC(=O)NCCc3ccccc3)ccc2n1Cc1ccc(F)cc1 was read as GDH-TPI inh -6, Anthrax LF prot -3, Mtb FBA inh 186*, BoNT A protease 0, BoNT-F LC inh 1 and Bead autofluor 3382.
For CCOC(=O)CSc1nnc(-c2ccc(NS(=O)(=O)c3ccc(C)cc3)cc2)o1 the results were GDH-TPI inh 16, Anthrax LF prot -2, Mtb FBA inh 2, BoNT A protease 0, BoNT-F LC inh -1 and Bead autofluor 20276*.
CC(=O)c1cc(-c2ccccc2)n(CC(=O)N2CCN(C3CCCC3)CC2)c1C was read as GDH-TPI inh 1, Anthrax LF prot -2, Mtb FBA inh -3, BoNT A protease 0, BoNT-F LC inh -6 and Bead autofluor 4667.
Screening CCN1CC(CN(C)Cc2cn(-c3ccc(C)cc3)nc2-c2cccc(C)c2)CC1=O (stereo unspecified) returned GDH-TPI inh 1, Anthrax LF prot 0, Mtb FBA inh -5, BoNT A protease -1, BoNT-F LC inh -8 and Bead autofluor 2616.
For Cn1c(=O)c2c(nc(N3CCN(c4ccccn4)CC3)n2Cc2ccccc2Cl)n(C)c1=O the results were GDH-TPI inh 4, Anthrax LF prot 1, Mtb FBA inh -1, BoNT A protease inconclusive, BoNT-F LC inh 7 and Bead autofluor 21245*.
For CCC(=NCCO)c1c(O)n(-c2ccc(Cl)cc2)c(=O)[nH]c1=O the results were GDH-TPI inh 8, Anthrax LF prot -6, Mtb FBA inh 2, BoNT A protease -3, BoNT-F LC inh -6 and Bead autofluor 23929*.
Brc1ccc(-c2cn3nc4c(nc3n2)CCCC4)cc1 was read as GDH-TPI inh 6, Anthrax LF prot 13, Mtb FBA inh 0, BoNT A protease 18, BoNT-F LC inh 3 and Bead autofluor 2922.
CCOC(=O)CSc1nc2cc(C(=O)NCC3CCCO3)ccc2c(=O)n1Cc1ccco1 (stereo unspecified) was read as GDH-TPI inh -1, Anthrax LF prot -4, Mtb FBA inh 0, BoNT A protease 1, BoNT-F LC inh 2 and Bead autofluor 22243*.
Screening Cc1cccc(-n2c(C)nc3ccccc3c2=O)c1C returned GDH-TPI inh -1, Anthrax LF prot 4, Mtb FBA inh 3, BoNT A protease 0, BoNT-F LC inh -1 and Bead autofluor 4770.
For CCCCOC(=O)c1ccc(NC(=O)c2ccoc2C)cc1 the results were GDH-TPI inh -4, Anthrax LF prot -4, Mtb FBA inh 0, BoNT A protease 0, BoNT-F LC inh 1 and Bead autofluor 20473*.
`Cc1ccc(S(=O)(=O)N2CCN(C(=O)COC(=O)/C=C/c3ccccc3)CC2)c(C)c1` gave GDH-TPI inh 5, Anthrax LF prot 6, Mtb FBA inh 4, BoNT A protease 0, BoNT-F LC inh -1 and Bead autofluor 6309.
O=C(CN1C(=O)C2(OCCCO2)c2ccccc21)NCc1ccccc1 was read as GDH-TPI inh -3, Anthrax LF prot -4, Mtb FBA inh 1, BoNT A protease -3, BoNT-F LC inh -4 and Bead autofluor 17108*.
Screening CCOC(=O)c1c(C)c(C(=O)NCc2cccnc2)c(C)n1CC returned GDH-TPI inh 9, Anthrax LF prot 2, Mtb FBA inh 0, BoNT A protease inconclusive, BoNT-F LC inh 1 and Bead autofluor 20195*.
CCOC(=O)c1sc2cc([N+](=O)[O-])cc(SCC(C)C)c2c1N was read as GDH-TPI inh 6, Anthrax LF prot 21, Mtb FBA inh -1, BoNT A protease 32*, BoNT-F LC inh 18 and Bead autofluor 20038*.
Screening CC(C)n1c(=O)[nH][nH]c1=S returned GDH-TPI inh -11, Anthrax LF prot -12, Mtb FBA inh 0, BoNT A protease 4, BoNT-F LC inh inconclusive and Bead autofluor 3665.
`CC1CCCN(S(=O)(=O)c2cc3c4c(c2)C(C)C(=O)N4CCC3)C1` (stereo unspecified) gave GDH-TPI inh 4, Anthrax LF prot -2, Mtb FBA inh -2, BoNT A protease 0, BoNT-F LC inh -4 and Bead autofluor 5207.
Screening COCCn1c(N)c(C(=O)Nc2sc3c(c2C(=O)OC)CCCC3)c2nc3ccccc3nc21 returned GDH-TPI inh 6, Anthrax LF prot -6, Mtb FBA inh 1, BoNT A protease -1, BoNT-F LC inh -6 and Bead autofluor 3682.
Screening CCOC(=O)Cn1c(=O)sc2ccccc21 returned GDH-TPI inh 7, Anthrax LF prot 0, Mtb FBA inh -4, BoNT A protease 1, BoNT-F LC inh 1 and Bead autofluor 23284*.
For CCc1ccc(N(C(=O)Cc2cccs2)C(C(=O)NC2CCCCC2)c2cn(C)nc2C)cc1 (stereo unspecified) the results were GDH-TPI inh 7, Anthrax LF prot -1, Mtb FBA inh -2, BoNT A protease inconclusive, BoNT-F LC inh -2 and Bead autofluor 23253*.
Screening CCN(CC(=O)Nc1c(F)cccc1F)C(=O)c1ccc2c(c1)S(=O)(=O)N=C1CCCCCN12 returned GDH-TPI inh -2, Anthrax LF prot 2, Mtb FBA inh 1, BoNT A protease 2, BoNT-F LC inh inconclusive and Bead autofluor inconclusive.
Cc1ccccc1S(=O)(=O)c1c(C)cc(-c2ccccc2)[nH]c1=O was read as GDH-TPI inh 19, Anthrax LF prot -16, Mtb FBA inh 76*, BoNT A protease 0, BoNT-F LC inh -1 and Bead autofluor 9603.
For COc1ccc(C(N)c2csc(Nc3nncc4ccccc34)n2)cc1 (stereo unspecified) the results were GDH-TPI inh 6, Anthrax LF prot -2, Mtb FBA inh -2, BoNT A protease 1, BoNT-F LC inh -17 and Bead autofluor 3538.
`O=C1CC(NNC(=O)c2ccc(Br)cc2)C(=O)N1` (stereo unspecified) gave GDH-TPI inh -4, Anthrax LF prot 8, Mtb FBA inh 3, BoNT A protease 5, BoNT-F LC inh 43* and Bead autofluor 3778.
`CCCOP(=O)(c1ccc(N(C)C)cc1)C(O)c1cccnc1` (stereo unspecified) gave GDH-TPI inh -4, Anthrax LF prot -1, Mtb FBA inh 2, BoNT A protease -1, BoNT-F LC inh -4 and Bead autofluor 19815*.
For C=CCN1C(=O)c2ccc(C(=O)OCC(=O)N3CCN(c4ccccc4)CC3)cc2C1=O the results were GDH-TPI inh 5, Anthrax LF prot -1, Mtb FBA inh 5, BoNT A protease -1, BoNT-F LC inh 11 and Bead autofluor 6433.

Compound activity from PubChem.
